Assay outcomes: PubChem, Broad Institute
PGC1a acetyl inh – modulators of PGC1a acetylation. U2OS PGC1a acetylation, AlphaScreen anti-acetyl-lysine; with virally co-expressed GCN5 acetyltransferase. inhibition, % at 15.6 µM. actives 0.17% (n = 350,000);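 active = every replicate shows inhibition of at least 40%; inconclusive = mean inhibition at least 40% but some replicate below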
DENV2 CPE – protects cells from dengue virus 2 cytopathic effect | DENV2-infected cells, cytopathic effect rescue, plate reader | CPE inhibition, % at 9.99 µM | actives 1.7% (n = 350,000) | AID 651640; in the data active = CPE inhibition above about 20%, passing the limit was not always enough; inconclusive = no clear call, values can overlap the other calls; tested in BHK-21 cells
rRNA inh HTS – inhibitors of bacterial rRNA selective over humanized ribosomes; E. coli WT GFP vs humanized-ribosome RFP mutants, fluorescence, 24 h; stronger effect = lower value; DMSO median 0, no signal -100; GFP signal change (wild-type ribosome), % (concentration not given with the values); actives 1.6% (n = 350,000); AID 720706;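 active = significant combined selectivity score with lowered wild-type GFP, culture density cut under 30%, mutant RFP and density less affected; inactive = any of these conditions unmet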
INS-1E GSIS act – primary screen for activators of insulin secretion dependent on glucose, INS-1E cells, GLuc reporter luminescence. INS-1E GLuc reporter insulin secretion, 2-3 h. activation, % at 16.6 µM. actives 0.61% (n = 370,000);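 active = lowest replicate activation of at least 40%, so every replicate reaches that level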
ERAP1 inh – ERAP1 (human) enzyme inhibition | recombinant ERAP1, Leu-AMC fluorescence, 60 min | inhibition, % at 10.7 µM | actives 0.15% (n = 340,000) | AID 652197;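 active = mean replicate inhibition of at least 30%, or all replicates individually reaching that 30% level; inactive = mean below 30% and not every replicate reaching it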
Target sequence (Q9NZ08 whole entry, looked up): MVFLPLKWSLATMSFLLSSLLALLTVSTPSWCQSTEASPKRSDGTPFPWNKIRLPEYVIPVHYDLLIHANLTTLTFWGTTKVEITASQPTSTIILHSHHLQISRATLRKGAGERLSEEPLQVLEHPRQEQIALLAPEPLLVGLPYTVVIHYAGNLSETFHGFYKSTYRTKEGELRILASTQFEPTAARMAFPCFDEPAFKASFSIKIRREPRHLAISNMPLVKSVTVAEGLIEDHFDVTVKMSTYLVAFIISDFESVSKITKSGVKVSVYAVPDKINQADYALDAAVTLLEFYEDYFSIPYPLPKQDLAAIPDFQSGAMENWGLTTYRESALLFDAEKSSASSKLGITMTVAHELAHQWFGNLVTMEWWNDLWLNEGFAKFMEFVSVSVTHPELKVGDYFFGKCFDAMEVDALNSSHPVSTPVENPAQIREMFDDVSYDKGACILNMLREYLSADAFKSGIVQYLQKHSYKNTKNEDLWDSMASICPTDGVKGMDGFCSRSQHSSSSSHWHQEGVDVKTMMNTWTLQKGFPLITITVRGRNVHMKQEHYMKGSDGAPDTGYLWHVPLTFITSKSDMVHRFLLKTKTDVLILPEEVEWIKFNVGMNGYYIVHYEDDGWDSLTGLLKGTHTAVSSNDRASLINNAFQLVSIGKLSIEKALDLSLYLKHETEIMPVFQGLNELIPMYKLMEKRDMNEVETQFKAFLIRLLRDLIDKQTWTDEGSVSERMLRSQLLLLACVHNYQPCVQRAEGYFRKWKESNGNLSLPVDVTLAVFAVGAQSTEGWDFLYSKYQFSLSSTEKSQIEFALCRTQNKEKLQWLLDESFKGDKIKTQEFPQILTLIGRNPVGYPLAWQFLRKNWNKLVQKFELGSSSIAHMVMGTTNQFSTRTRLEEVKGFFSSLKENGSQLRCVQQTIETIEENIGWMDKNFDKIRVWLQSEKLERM
CaV13 FRET inh – Disruptors of the CACNA1D IQ motif to Ca2+-dependent inactivation inhibitor domain association, primary screening, Förster resonance energy transfer in intact living …; HEK cells, CFP/YFP FRET ICDI-IQ, plate reader, 10 min; percent FRET-ratio fall versus neutral wells; inhibition, % at 12.3 µM; actives 0.098% (n = 340,000); AID 743397;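 active = mean replicate inhibition of at least 30% and at least 1% of replicates passing that level; inconclusive = only one of the two criteria is met; inactive = neither criterion is met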
Each line names hits and unclear results; the compound was inactive in the other large screens; ! = not confirmed by another sample. Only some compounds are listed: those with a hit (about 3.2% of all), similar ones and a draw of the others.

COc1ccc(C(=O)Nc2ccccc2C(=O)N/N=C/c2ccccn2)cc1OC	none
C/C=C/c1ccc(C2[C@@H]3CN(Cc4cccc(OC)c4)C[C@H]2N3)cc1 (stereo partly specified)	none (no result: ERAP1 inh, CaV13 FRET inh)
CCCNC(=S)NNC(=O)c1cc(C2CC2)nc2ccccc12	DENV2 CPE 25 (no result: PGC1a acetyl inh, CaV13 FRET inh)
COc1ccc(CCNC(=O)COC(=O)Cn2cnc3ccccc32)cc1OC	INS-1E GSIS act 56.9 (no result: PGC1a acetyl inh)
COc1ccccc1-n1cnc2sc(C)c(C)c2c1=O	INS-1E GSIS act 59.0
O=[N+]([O-])c1ccc2nc(NN=Cc3ccc(O)cc3)sc2c1	rRNA inh HTS -12 (no result: INS-1E GSIS act)
O=C(COC(=O)c1c(Cl)cccc1Cl)Nc1ccccc1Br	none
Cc1c(C(=O)NCc2ccc(Cl)c(Cl)c2)sc(=O)n1Cc1cccc(F)c1	CaV13 FRET inh 39 (no result: PGC1a acetyl inh, ERAP1 inh)
CCOC(=O)c1c(C)[nH]c(C)c1C(=O)COC(=O)C1CCCN1S(=O)(=O)c1ccccc1F (stereo unspecified)	none (no result: DENV2 CPE, rRNA inh HTS, CaV13 FRET inh)
Cc1cc2occ(CC(=O)N(C)CC(=O)Nc3c(C)cccc3C)c2cc1C	none
COc1ccc(NC(=O)N2CCCCN3[C@H](CO)[C@H](c4ccc(C#Cc5ccccc5)cc4)[C@H]3C2)cc1	none (no result: rRNA inh HTS, INS-1E GSIS act, CaV13 FRET inh)
Cc1ccc(N(NC(=O)C(O)(c2ccccc2)c2ccccc2)C(=O)CCl)cc1	INS-1E GSIS act 82.0 (no result: PGC1a acetyl inh, DENV2 CPE, rRNA inh HTS, ERAP1 inh)
CN(C)c1cc[n+](CC(=O)Nc2ccc(OC(F)F)cc2)cc1	ERAP1 inh 107
Nc1[nH]c(C(=O)c2ccccc2)c(-c2ccccc2[N+](=O)[O-])c1C(=O)NCCc1c[nH]c2ccccc12	rRNA inh HTS -38.5 (no result: PGC1a acetyl inh, INS-1E GSIS act)
Cc1ccc(NC(=O)CN(C)C(=O)Cc2coc3cc(C)c(C)cc23)cc1	rRNA inh HTS -23.3
O=C(C[C@@H]1CC[C@@H]2[C@H](COC[C@H](O)CN2Cc2ccccc2)O1)N[C@H]1CCN(Cc2ccccc2)C1	none (no result: CaV13 FRET inh)
Cn1cnc(S(=O)(=O)N2CC[C@@H]3[C@@H](CO)Nc4ccc(-c5ccc(F)cc5)cc4[C@@H]32)c1	none (no result: CaV13 FRET inh)
CC=Cc1ccc2n(c1=O)C[C@H]1[C@H](CO)[C@@H](C(=O)NCCc3cn(C)cn3)N(C(=O)C3CCCC3)[C@@H]21 (mixture of isomers)	none (no result: CaV13 FRET inh)
NC(=O)CCn1c2ccccc2c2ccccc21	none (no result: PGC1a acetyl inh)
COc1cccc(NC(=O)CN(C)C(=O)Cc2ccc3c(c2)OCCO3)c1	DENV2 CPE 42 (no result: PGC1a acetyl inh)
CCOC(=O)C1=CCN(S(=O)(=O)c2ccc(F)cc2)C1c1cccc(Cl)c1 (stereo unspecified)	DENV2 CPE 84
O=C(CC(F)(F)F)N1C[C@@H]2[C@H](c3ccccc31)[C@@H](CO)N2C(=O)c1cccnc1	DENV2 CPE 23 (no result: CaV13 FRET inh)
C[C@H]1CN([C@@H](C)CO)S(=O)(=O)c2ccc(-c3ccc(F)cc3)cc2O[C@@H]1CN(C)C(=O)C1CCCCC1	DENV2 CPE 52 (no result: CaV13 FRET inh)
COCCn1nnnc1C(c1cccs1)N1CCN(c2nc3ccccc3s2)CC1 (stereo unspecified)	rRNA inh HTS -22 (no result: DENV2 CPE)
COC(=O)c1cn(C(=O)c2ccc(C)cc2)c2ccccc12	none
O=C(C[C@@H]1C[C@@H]2c3cc(NC(=O)c4cccnc4)ccc3O[C@@H]2[C@@H](CO)O1)NCCN1CCCCC1	none (no result: CaV13 FRET inh)
CC1(c2ccccc2)O[C@@H]2C[C@H]3[C@@H]4CCC5=CC(=O)C=C[C@]5(C)[C@@]4(F)[C@@H](O)C[C@]3(C)[C@]2(C(=O)CO)O1 (stereo partly specified)	rRNA inh HTS -21.9
Cc1ccccc1S(=O)(=O)N1[C@H](C#N)[C@H](c2ccc(C#CC3CCCC3)cc2)[C@H]1CO	none (no result: CaV13 FRET inh)
CCCCCCCCCCOC(=O)Cn1c(COc2ccccc2C)[n+](C)c2ccccc21	INS-1E GSIS act 138.8, ERAP1 inh 32.9 (no result: PGC1a acetyl inh, DENV2 CPE, CaV13 FRET inh)
O=C(NCC[C@H]1CC[C@H](NC(=O)c2cnccn2)[C@@H](CO)O1)Nc1ccc(Cl)cc1	none (no result: CaV13 FRET inh)
CCN1CCN(c2ccc(S(=O)(=O)N3CCCCC3)cc2NC(=O)c2cccc(C)c2)CC1	none (no result: PGC1a acetyl inh)
COc1ccc(S(=O)(=O)N2CCC(C(=O)N[C@H](C(=O)NCc3ccccc3)C(C)C)CC2)cc1	DENV2 CPE 47 (no result: INS-1E GSIS act)
CC(C)NC(=O)N1CCCCN2[C@H](CO)[C@H](c3ccc(C#CC4CC4)cc3)[C@H]2C1	DENV2 CPE 66 (no result: CaV13 FRET inh)
CCCC#Cc1cnc2c(c1)C(=O)N([C@H](C)CO)C[C@H](C)[C@H](CN(C)C(=O)Nc1ccccc1OC)O2	none (no result: CaV13 FRET inh)
CC(C)(C)N1CC23C=CC(C[C@@H]2C1=O)O3 (stereo partly specified)	none
Nc1cccc2c1C(=O)N(c1ccccc1)C2=O	CaV13 FRET inh active (no result: ERAP1 inh)
CO[C@H]1CN(C)C(=O)c2ccc(NC(=O)C3CCC3)cc2OC[C@@H](C)N(Cc2cccnc2)C[C@H]1C	none (no result: PGC1a acetyl inh, CaV13 FRET inh)
CCOC(=O)C1=C[C@@H](c2ccccc2)N(S(=O)(=O)c2ccc(C)cc2)[C@H]1c1cccc(Cl)c1	DENV2 CPE 30
C[C@H](O)[C@@H]1CN2CCc3c([nH]c4c(-c5ccccc5)cccc34)[C@@H]2C[C@@H]1N(C)C(=S)NCCc1ccccc1	rRNA inh HTS -30 (no result: PGC1a acetyl inh)
Cc1noc(C)c1S(=O)(=O)Nc1ccc2c(c1)C(=O)N([C@@H](C)CO)C[C@@H](C)[C@H](CN(C)S(=O)(=O)c1cccs1)OCCCC[C@@H](C)O2	none (no result: ERAP1 inh, CaV13 FRET inh)
O=C(COC(=O)c1cccnc1Cl)Nc1cc(S(=O)(=O)N2CCCCC2)ccc1Cl	none
C[C@H]1CCCCO[C@H](CN(C)C(=O)Nc2cccc3ccccc23)[C@@H](C)CN([C@@H](C)CO)C(=O)c2cc(NS(=O)(=O)c3ccc(Cl)cc3)ccc2O1	DENV2 CPE 44 (no result: CaV13 FRET inh)
COc1cc(/C=c2\s/c(=C\C(=O)C(C)(C)C)[nH]c2=O)cc(OC)c1OC	rRNA inh HTS -18.2 (no result: PGC1a acetyl inh)
COc1ccc2c3c(n(C)c2c1)[C@@H](CO)N(C(=O)Nc1ccc(F)cc1)CC31CCN(Cc2cccnc2)CC1	none (no result: ERAP1 inh, CaV13 FRET inh)
O=C(CC(F)(F)F)N1C[C@@H]2[C@H](c3ccccc31)[C@@H](CO)N2Cc1cccnc1	none (no result: CaV13 FRET inh)
CCCCN1C(=O)C(CC(=O)NC2CC2)CC(C(=O)N(CC)CC)=C1C (stereo unspecified)	DENV2 CPE 23
CN(C)CC(=O)N[C@H]1CC[C@@H](CCNC(=O)C2CCCCC2)O[C@H]1CO	none (no result: CaV13 FRET inh)
C[C@@H]1CN([C@H](C)CO)C(=O)c2cc(C#Cc3cccnc3)cnc2O[C@@H]1CN(C)C(=O)CN(C)C	DENV2 CPE 35 (no result: CaV13 FRET inh)
C[C@H](CO)N1C[C@H](C)[C@H](CN(C)C)Oc2ncc(-c3ccc(F)cc3)cc2C1=O	none (no result: CaV13 FRET inh)
O=C(C[C@@H]1CC[C@@H]2[C@H](COC[C@@H](O)CN2C(=O)c2ccccc2)O1)Nc1ccccc1	none (no result: ERAP1 inh, CaV13 FRET inh)
COc1ccccc1NC(=O)N1CCCCN2[C@H](CO)[C@@H](c3ccc(C#Cc4ccccc4)cc3)[C@H]2C1	none (no result: CaV13 FRET inh)
CCOC(=O)[C@@H]1[C@H]2COc3ccc(Br)cc3[C@@H]2N2C(=O)N(c3ccc(F)cc3)C(=O)[C@@]12C	none
COc1ccc2c3c(n(C)c2c1)[C@@H](CO)N(C(=O)C1CCOCC1)CC31CN(C(=O)C2CC2)C1	none (no result: PGC1a acetyl inh, CaV13 FRET inh)
COc1ccc(C(=O)N2CCCCC2c2cc(C(=O)NCc3cccnc3)no2)cc1 (stereo unspecified)	DENV2 CPE 32.8
COCC(=O)Nc1ccc2c(c1)[C@@H]1C[C@H](CC(=O)OC)O[C@H](CO)[C@@H]1O2	DENV2 CPE 27.8!
O=C(NC[C@@H]1CC[C@H]2[C@H](CN2Cc2ccc(Oc3ccccc3)cc2)O1)C1CCOCC1	none (no result: rRNA inh HTS, INS-1E GSIS act, CaV13 FRET inh)
